Measured values reported in PubChem BioAssay (NCATS).
Where “and” joins values, the source holds several entries; their conditions need not be identical. Equal values may be shown once. Records with an inconclusive call do not appear. Calls of active or inactive are those of the source. Calls come from the whole dose curve; as a rule, active = well fitted inhibition curve with a large enough effect; inconclusive = small, poorly fitted or top-dose-only effect; inactive = flat fitted curve, though single readings scatter.

Assays:
[1] = test system: CRL-7250; assay: Cytotoxic Profiling of Annotated Libraries Using Quantitative High-Throughput Screening (AID 1296008); settings: Five cell lines viability, CellTiter-Glo ATP luminescence, 48-72 h; max response: hits give low values; for max response: % is set by controls: 0 for no effect and ±100 for the full control effect
Summary of the method: (§1)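 Cells exposed to compounds for 48 or 72 hr at 37 degrees Celsius. Viability read as ATP-coupled luminescence with CellTiter-Glo after 10 min at room temperature.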

[2] = test system: HEK293; assay: as above; settings: Five cell lines viability, CellTiter-Glo ATP luminescence, 48-72 h; max response: hits give low values
Summary of the method: as §1

[3] = test system: HaCat; assay: as above; settings: Five cell lines viability, CellTiter-Glo ATP luminescence, 48-72 h; max response: hits give low values
Summary of the method: as §1

[4] = test system: KB-3-1; assay: as above; settings: Five cell lines viability, CellTiter-Glo ATP luminescence, 48-72 h; max response: hits give low values
Summary of the method: as §1

[5] = test system: NIH3T3; assay: as above; settings: Five cell lines viability, CellTiter-Glo ATP luminescence, 48-72 h; max response: hits give low values
Summary of the method: as §1

[6] = test system: CRL-7250; assay: qHTS assay to identify novel small-molecules to repurpose for Merkel cell carcinoma treatment (AID 1296009); settings: MCC and control cell lines, CellTiter-Glo viability, 72 h; at 44.8 µM (top of the series) unless noted
Summary of the method: (§2)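 CellTiter-Glo luminescence after 72 hr compound exposure at 37 degree celsius gave cell viability. Libraries NPC and MIPE were run as 8- and 11-point dose responses; RLUs normalized to DMSO (negative) and no-cell (cytotoxicity) controls.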

[7] = test system: HACAT; assay: as above; settings: MCC and control cell lines, CellTiter-Glo viability, 72 h; at 44.8 µM (top of the series) unless noted
Summary of the method: as §2

[8] = test system: HEK293T; assay: as above; settings: MCC and control cell lines, CellTiter-Glo viability, 72 h; at 44.8 µM (top of the series) unless noted
Summary of the method: as §2

Measured: max response
Note: nearly all actives have a fitted effect of over 60% in size.

Clc1ccc(N2C[C@H]3CC[C@@H](C2)N3)nn1
inactive: [1] -3.23% | [2] 2.01% | [3] -0.574% | [4] 2.38% | [5]

COC1=CC(=O)O[C@@H](CCc2ccccc2)C1
inactive: [1] | [2] 0.422% | [3] 3.86% | [4] | [5] | [6]

CCc1[nH]c2ccc(OC)cc2c1CCN(C)C
inactive: [1] 2.45% | [2] -15.9% | [3] 1.59% | [4] -6.67% | [5]

COC(=O)C12C(=O)C(C)(O)C(=O)C1(C)C(C)=CC1C34CCC(OC3=O)C(C)(CO)C4CCC12C (centres undefined)
inactive: [1] | [2] 4.01% | [3] 0.667% | [4] | [5] | [6] inactive [at 17.4 µM]

Cc1cc(C(=O)CN2CCCC2)c(C)n1-c1ccc(F)cc1
inactive: [1] 1.13% and -6.04% | [2] -9.04% | [3] 1.57% and -29% | [4] 2.15% and -9.06% | [5] 1.34% and -18.5%

C=C[C@H]1CN2CC[C@H]1C[C@@H]2[C@@H](O)c1ccnc2ccccc12
inactive: [1] -1.31% | [2] -22.7% | [3] 1.51% | [4] 5.41% and -18.8% | [5] -3.21%

COCC1OC(=O)c2coc3c2C1(C)C1=C(C3=O)C2CCC(=O)C2(C)CC1O (centres undefined)
inactive: all assays above

CCCN1CCO[C@H]2c3cc(O)ccc3OC[C@@H]21
inactive: [1] | [2] | [3] 3.96% | [4] | [5] | [6] | [8]

C[C@@]12C[C@@H](c3ccoc3)OC(=O)C1CC[C@]1(C)[C@H]2[C@H]2C=C[C@]1(O)C(=O)O2 (some centres undefined)
inactive: [1] | [2] | [3] -0.33% | [4] 3.68% | [5] | [6] | [8]

COC1=CC(=O)O[C@@H](/C=C/c2ccccc2)C1
inactive: [1] -9.99% | [2] -8.8% | [3] | [4] | [5] | [7]

C[C@H](NC(=O)Cc1cc(F)cc(F)c1)C(=O)N[C@@H]1N=C(c2ccccc2)c2ccccc2N(C)C1=O
inactive: [1] | [2] -14.2% | [3] | [4] 4.54% | [5] -0.0571% | [6] | [7]

CC1C/C=C/C(O)C(O)CC/C=C/c2cc(O)cc(O)c2C(=O)O1 (centres undefined)
inactive: [1] | [2] | [3] -2.35% | [4] 0.529% | [5] 3.47% | [6] | [8]

C[C@@]1(C(=O)O)CC[C@]2(C)CC[C@]3(C)C4=CC(=O)c5cc(O)c(O)cc5[C@]4(C)CC[C@@]3(C)[C@@H]2C1
inactive: [1] | [2] -9.77% | [3] | [4] | [5] | [6] inactive [at 17.4 µM] | [7] inactive [at 17.4 µM]

C/C=C(\C)C(=O)OC1CC2C(C)(C)OC(=O)CC(OC(C)=O)C2(C)C2CC(OC(=O)C(C)C)C3(C)C(c4ccoc4)CC4OC43C12C (centres undefined)
inactive: [1] | [2] -0.997% | [3] | [4] 7.39% | [5] 0.059% | [6] inactive [at 17.4 µM] | [7] inactive [at 17.4 µM]

COC(=O)C1(C)CCC(O)C2(C)c3c(O)cc(C(C)C)cc3C(O)C(OC(C)=O)C12 (centres undefined)
inactive: [1] | [2] | [3] -12.7% | [4] | [5] 0.503% | [6] inactive [at 17.4 µM] | [8] inactive [at 17.4 µM]

CC(C)(C)c1cc(C(C)(C)C)c2c(c1)C(O)(C(F)(F)F)C(=O)O2 (centres undefined)
inactive: [1] | [2] 1.2% | [3] | [4] | [5] | [6] | [7]

COc1cc(C)[nH]c(=O)c1CNC(=O)c1c(C)n([C@H](C)C2CCOCC2)c2ccccc12
inactive: [1] | [2] | [3] 4.27% | [4] | [5] | [6] | [8]
